From PubChem BioAssay (EPA / NIEHS)
Records with an inconclusive call do not appear. Activity calls are given as the source filed them. How the source made its calls, unless noted: active means hit-call score of the fitted dose curve at least 0.9, where 1 is the maximum; inactive means score below 0.9.

Tests used:
[1] = CCTE_Mundy_HCI_Cortical_Synap_Neur_Matur_NeuriteLength: CCTE's Synaptogenesis and Neurite Maturation Assay in rat cortical cells for Neurite Length, Mundy Lab (AID 2284214)
Outline: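 Rat primary cortical cultures, AraC added DIV 5, dosed DIV 7 through DIV 12 […]. Fixed, MAP2/synaptophysin immunostained with Hoechst; neurite length by high-content imaging, fitted in positive direction versus DMSO.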

[2] = CCTE_Mundy_HCI_Cortical_Synap_Neur_Matur_NeuriteSpotCountPerNeuron: CCTE's Synaptogenesis and Neurite Maturation Assay in rat cortical cells for Neurite Spot Count per Neuron Count, Mundy Lab (AID 2284215)
Outline: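 Developing rat cortical neurons, with glia suppressed by AraC, are exposed to chemicals from DIV 7 to DIV 12. Automated fluorescence imaging of MAP2-labelled neurites and synaptophysin puncta yields a count per neuron, normalised against DMSO wells.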

[3] = CCTE_Mundy_HCI_Cortical_Synap_Neur_Matur_SynapseCount: CCTE's Synaptogenesis and Neurite Maturation Assay in rat cortical cells for Synapse Count, Mundy Lab (AID 2284218)
Outline: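 Rat primary cortical cultures, AraC at DIV 5, chemical dosing DIV 7 to DIV 12 (288.33 h). Fixed cells stained for MAP2, synaptophysin and Hoechst; synapses per neuron counted by high-content imaging, loss of signal versus DMSO.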

[4] = CCTE_Mundy_HCI_Cortical_Synap_Neur_Matur_NeuriteCount: CCTE's Synaptogenesis and Neurite Maturation Assay in rat cortical cells for Neurite Count, Mundy Lab (AID 2284222);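 further: exposure from day 7 to day 12 in vitro with readout at day 12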
Outline: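 Rat primary cortical cells; AraC added at DIV 5, chemicals dosed with media change at DIV 7 through DIV 12. MAP2/synaptophysin/Hoechst immunostaining, high-content imaging of neurite number; fitted relative to DMSO.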

[5] = CCTE_Mundy_HCI_Cortical_Synap_Neur_Matur_CellBodySpotCount: CCTE's Synaptogenesis and Neurite Maturation Assay in rat cortical cells for Cell Body Spot Count, Mundy Lab (AID 2284223)
Outline: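 Chemicals were applied to AraC-treated rat primary cortical cells at DIV 7 and measured at DIV 12. Fixed cells were labelled for MAP2, synaptophysin and nuclei, and high-content imaging gave cell body synaptophysin spot counts per neuron relative to DMSO.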

[6] = CCTE_Mundy_HCI_hNP1_Pro_ResponderAvgInten: CCTE's Proliferation Assay in human neuroprogenitor cells, Mundy Lab (AID 2284224; active means hit-call score of the fitted dose curve at least 0.9, where 1 is the maximum;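 further: human neural progenitor cells hNP1 derived from WA09 embryonic stem cells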)
Outline: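 Proliferation read as average intensity of BrdU-positive cells, imaged at 26.25 h post-dosing: chemical exposure started after 40–44 h culture, BrdU during final 4 h, paraformaldehyde fixation. Positive-direction fit relative to DMSO.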

[7] = UKN2_HCS_IMR90_cell_viability: Viability Assessment in the University of Konstanz (UKN) Leist Lab Neural Crest Cell Migration Assay in human induced IMR90 Pluripotent Stem Cells (UKN2) (AID 2284233);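 further: viability of neural crest cells differentiated from IMR90 iPSC measured by calcein-AM fluorescence imaging; cells exposed to compound for 24 h after a 24 h migration phase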
Outline: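 Neural crest cells derived from IMR90 iPSC migrate into a stopper-free zone for 24 h in EGF/FGF medium, then are exposed to compound for 24 h. Viability assessed by calcein-AM and Hoechst staining with high-content imaging, fitted bidirectionally versus DMSO.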

[8] = CCTE_Mundy_HCI_Cortical_NOG_NeuronCount: CCTE's Neurite Outgrowth Assay in rat cortical cells for Neuron Count, Mundy Lab (AID 2284236; active means hit-call score of the fitted dose curve at least 0.9, where 1 is the maximum;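 further: neurons counted by imaging betaIII-tubulin and Hoechst stained cortical cells; cells exposed to compound for about 48 hours before fixation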)
Outline: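 Read-out: neuron number by high-content imaging of betaIII-tubulin (Alexa Fluor-488) and Hoechst-labelled rat primary cortical cells.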

[9] = CCTE_Mundy_HCI_Cortical_NOG_BPCount: CCTE's Neurite Outgrowth Assay in rat cortical cells for Branch Point Count, Mundy Lab (AID 2284237)
Outline: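 Measured 50.33 h after dosing, this morphology endpoint uses rat primary cortical cultures labelled for betaIII-tubulin. Branch points are quantified by high-content imaging, with DMSO as negative control and baseline.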

[10] = CCTE_Mundy_HCI_hNP1_Casp3_7: CCTE's Caspase-Glo 3/7 Assay in human neuroprogenitor cells for Apoptosis, Mundy Lab (AID 2284240)
Outline: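 Luminescent caspase-3/7 readout, 26.5 h post-dose, in human neural progenitor cells from WA09 embryonic stem cells. Cells grew 40–44 h at 37 °C, 5% CO2 before chemical addition. Activity analysed as signal increase over DMSO baseline.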

[11] = CCTE_Mundy_HCI_hNP1_CellTiter: CCTE's Cell Titer-Glo 2 Assay in human neuroprogenitor cells for Viability, Mundy Lab (AID 2284241; active means hit-call score of the fitted dose curve at least 0.9, where 1 is the maximum)
Outline: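 Viability read as luminescent ATP content (CellTiter-Glo, 30 min room temperature) twenty-four hours after dosing, relative to DMSO. Cells: WA09-derived hNP1 neuroprogenitors on poly-L-ornithine/laminin, plated 40 to 44 hours before chemical.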

[12] = IUF_NPC2c_oligodendrocyte_migration_120hr: Leibniz Research Institute for Environmental Medicine (IUF) 120-hour Neural Progenitor Cell Migration Assay for Oligodendrocyte Migration (NPC2c) (AID 2284297);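 further: O4-positive oligodendrocyte migration distance divided by radial glia migration distance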
Outline: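 Using fetal brain neural progenitor spheres differentiating in N2 medium at 37C, compounds were present for 120 h. Oligodendrocyte migration distance, normalized to radial glia migration, was measured from imaged O4 staining.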

[13] = IUF_NPC2a_radial_glia_migration_120hr: Leibniz Research Institute for Environmental Medicine (IUF) 120-hour Neural Progenitor Cell Migration Assay for Radial Glia Migration (NPC2a) (AID 2284298)
Outline: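 Exposure of 0.3 mm primary hNPC spheres runs day 0 to 120 h with a half-volume medium change at day 3. Fixed cells get Hoechst staining; high-content analysis of nuclear positions yields radial glia migration distance per well, compared against DMSO controls.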

[14] = IUF_NPC2a_radial_glia_migration_72hr: Leibniz Research Institute for Environmental Medicine (IUF) 72-hour Neural Progenitor Cell Migration Assay for Radial Glia Migration (NPC2a) (AID 2284299)
Outline: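 Human fetal neural progenitor spheres (0.3 mm) plated on poly-D-lysine/laminin in N2 differentiation medium and exposed from day 0 at 7 concentrations; radial glia migration distance from sphere edge measured at 72 h on brightfield images, mean of four directions, vs DMSO.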

[15] = IUF_NPC2b_neuronal_migration_120hr: Leibniz Research Institute for Environmental Medicine (IUF) 120-hour Neural Progenitor Cell Migration Assay for Neuron Migration (NPC2b) (AID 2284300)
Outline: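 Fetal human NPC spheres migrate on PDL/laminin during 120 h compound treatment; neuronal migration distance, glia-normalized, scored versus DMSO control.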

[16] = IUF_NPC3_neuronal_differentiation_120hr: Leibniz Research Institute for Environmental Medicine (IUF) 120-hour Neuronal Differentiation Assay (NPC3) (AID 2284301)
Outline: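 Human fetal (GW 16-19) neural progenitor spheres (0.3 mm) plated on poly-D-lysine/laminin in N2 differentiation medium, exposed 120 h at 37C with half-medium renewal day 3; 7 concentrations. TUBB3+ cells as % of Hoechst nuclei, CNN-identified; DMSO baseline.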

[17] = IUF_NPC4_neurite_area_120hr: Leibniz Research Institute for Environmental Medicine (IUF) 120-hour Neuronal Morphology Assay for Neurite Area (NPC4) (AID 2284305; active means hit-call score of the fitted dose curve at least 0.9, where 1 is the maximum)
Outline: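 Human fetal neural progenitor spheres (0.3 mm) plated on poly-D-lysine/laminin in N2 differentiation medium, exposed 120 h (7 concentrations, DMSO ≤0.1%, half-medium refresh day 3). Fixed, TUBB3 immunostained; mean neurite area per neuron by Omnisphero skeletonization.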

[18] = IUF_NPC2-5_cytotoxicity_72hr: Cytotoxicity Assessment at 72 hours in the Leibniz Research Institute for Environmental Medicine (IUF) Neural Progenitor Cell Migration and Differentiation Assay for Cytotoxicity (NPC2-5) (AID 2284306; active means hit-call score of the fitted dose curve at least 0.9, where 1 is the maximum;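 further: LDH release into supernatant measured by resorufin fluorescence marking membrane damage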)
Outline: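 Human fetal primary neural progenitor spheres (0.3 mm) plated on poly-D-lysine/laminin in N2 differentiation medium, exposed from day 0 at 37C. LDH-dependent resazurin-to-resorufin fluorescence in supernatant at 72 h; 7 concentrations, DMSO at most 0.1%.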

[19] = IUF_NPC2-5_cell_number_120hr: Cell Number Assessment at 120 hours in the Leibniz Research Institute for Environmental Medicine (IUF) Neural Progenitor Cell Migration and Differentiation Assay (NPC2-5) (AID 2284308);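 further: count of Hoechst-stained nuclei in migration zone around plated human neural progenitor spheres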
Outline: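 Seven-point serial dilutions plus solvent control were applied to plated 0.3 mm hNPC spheres at differentiation start, with medium half-replaced at day 3. Nuclei positive for Hoechst in the migration zone were enumerated at 120 h.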

[20] = IUF_NPC2-5_viability_120hr: Viability Assessment at 120 hours in the Leibniz Research Institute for Environmental Medicine (IUF) Neural Progenitor Cell Migration and Differentiation Assay (NPC2-5) (AID 2284312)
Outline: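 Human fetal neural progenitor spheres (0.3 mm) plated on poly-D-lysine/laminin in N2 differentiation medium, exposed 120 h with half-medium refresh at day 3. Viability by alamar blue resazurin fluorescence; 7 concentrations, DMSO max 0.1%.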

[21] = CCTE_Mundy_HCI_iCellGluta_NOG_NeuriteLength: CCTE's Neurite Outgrowth Assay in iCellGluta cells for Neurite Length, Mundy Lab (AID 2284318; active means hit-call score of the fitted dose curve at least 0.9, where 1 is the maximum)
Outline: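 Automated high-content imaging of betaIII-tubulin (Alexa Fluor-488) and Hoechst-stained cells gave neurite length, normalized to the DMSO baseline.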

[22] = IUF_NPC1_cytotoxicity_72hr: Cytotoxicity Assessment at 72 hours in the Leibniz Research Institute for Environmental Medicine (IUF) Neural Progenitor Cell Proliferation Assay (NPC1) (AID 2284332; active means hit-call score of the fitted dose curve at least 0.9, where 1 is the maximum;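 further: rising LDH signal means more cytotoxicity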)
Outline: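 Human fetal neural progenitor spheres (0.3 mm) in EGF/FGF proliferation medium, 37C, exposed 72 h without renewal. LDH release in supernatant read by resorufin fluorescence; gain of signal scored relative to dynamic range.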

[23] = CCTE_Mundy_HCI_iCellGluta_NOG_NeuriteCount: CCTE's Neurite Outgrowth Assay in iCellGluta cells for Neurite Count, Mundy Lab (AID 2284342; active means hit-call score of the fitted dose curve at least 0.9, where 1 is the maximum;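 further: chemical exposure about 48 hours starting 2 hours after plating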)

Measured: AC50

CCCCCC(C)(CC)C(=O)NC (stereo not drawn)
active: [14] 1.02 µM
inactive: all other assays above
